Assay results: PubChem BioAssay (Tox21)
The source made the active and inactive calls. A call without a number means that no potency is given here. Unless noted, calls come from the whole dose curve; as a rule, active = well fitted curve in the direction sought with a large enough effect in the repeat runs; inconclusive = weak or mixed curves; inactive = no such curve, though single readings can be large; an effect the other way counts as inactive or inconclusive.

Assays:
[1] = qHTS assay to identify small molecule antagonists of the thyroid receptor (TR) signaling pathway - cell viability counter screen (AID 743064); note: nearly all actives have a fitted effect of over 50% in size; note: potency is the fitted concentration of half-maximal effect
Procedure, shortened: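 Rat GH3 pituitary tumor cells stably expressing two TR response elements driving luciferase were plated, rested 4 h, then dosed with library compounds and T3 (1 nM final). After 23.5 h at 37 °C, CellTiter-Fluor was added for 30 min and fluorescence recorded.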

[2] = qHTS assay to identify small molecule antagonists of the thyroid receptor (TR) signaling pathway (AID 743065); note: nearly all actives have a fitted effect of over 55% in size; note: potency is the fitted concentration of half-maximal effect
Procedure, shortened: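 GH3.TRE-Luc rat pituitary cells (two TREs driving luciferase) were dosed with compound, then stimulated with 1 nM T3 (final) for 23.5 h at 37 C. ONE-Glo luminescence was the read-out, with CellTiter-Fluor fluorescence as the cytotoxicity counter-screen.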

[3] = test system: thyroid hormone receptor (rat, GH3 cells); assay: qHTS assay to identify small molecule agonists of the thyroid receptor (TR) signaling pathway (AID 743066; calls by dose curve)
[4] = molecular target: Estrogen receptor (Homo sapiens) (UniProt P03372); assay: qHTS assay to identify small molecule antagonists of the estrogen receptor alpha (ER-alpha) signaling pathway (AID 743069; active = well fitted curve in the direction sought with a large enough effect in the signal ratio in the repeat runs, not every such curve was filed as active; inconclusive = weak or mixed curves, or effect the other way; inactive = no such curve, though single readings can be large or run the other way; the % refers to the signal ratio; note: potency is the fitted concentration of half-maximal effect)
Procedure, shortened: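 In this cell-based reporter format, GripTite HEK293 cells harbouring ER-alpha-UAS-bla were grown overnight with 2% charcoal-stripped FBS, dosed with DMSO-dissolved compounds, then challenged with 17beta-estradiol. After 18 hr at 37C, beta-lactamase activity was detected by FRET fluorescence.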

[5] = molecular target: Estrogen receptor (Homo sapiens) (UniProt P03372); assay: qHTS assay to identify small molecule agonists of the estrogen receptor alpha (ER-alpha) signaling pathway (AID 743075; calls by dose curve)
[6] = molecular target: Estrogen receptor (Homo sapiens) (UniProt P03372); assay: qHTS assay to identify small molecule agonists of the estrogen receptor alpha (ER-alpha) signaling pathway using the BG1 cell line (AID 743079); conditions: BG1Luc4E2 cells, ERE-luciferase agonist, 22 h; activation: at 70.3 µM (top of the series); note: nearly all actives have a fitted effect of over 20% in size
[7] = qHTS assay to identify small molecule antagonists of the estrogen receptor alpha (ER-alpha) signaling pathway using the BG1 cell line (AID 743080; calls by dose curve;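 note: BG1 cells stimulated with 17beta-estradiol alongside compound; nearly all actives have a fitted effect of over 25% in size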)
Procedure, shortened: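 BG1Luc4E2, endogenous ER-alpha, 4xERE-luc; 5 d charcoal-stripped FBS, phenol red free; 24 h plating; cpd + 17beta-estradiol 21.5 h, 37 C/5% CO2; CellTiter-Fluor viability 30 min, then ONE-Glo luciferase 30 min RT.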

[8] = qHTS assay to identify small molecule antagonists of the estrogen receptor alpha (ER-alpha) signaling pathway using the BG1 cell line - cell viability counter screen (AID 743081);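 note: compound given together with 17beta-estradiol as the ER stimulus; nearly all actives have a fitted effect of over 45% in size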
Aromatase (Homo sapiens) = Aromatase (Homo sapiens) (UniProt P11511); assay: qHTS assay to identify aromatase inhibitors (AID 743083); note: nearly all actives have a fitted effect of over 55% in size
[9] = qHTS assay to identify aromatase inhibitors - cell viability counter screen (AID 743084);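 note: cells stimulated with testosterone during compound exposure; nearly all actives have a fitted effect of over 55% in size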
[10] = molecular target: Aryl hydrocarbon receptor (Homo sapiens) (UniProt P35869); assay: qHTS assay to identify small molecule that activate the aryl hydrocarbon receptor (AhR) signaling pathway (AID 743085);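 note: HG2L7.5c1 human HepG2 liver cells with stably integrated DRE-driven firefly reporter; nearly all actives have a fitted effect of over 15% in size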
Procedure, shortened: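 Compounds were tested in HepG2 hepatocellular carcinoma cells harbouring a stably integrated luciferase gene under control of 20 DREs. Increased reporter signal after 24 h treatment at 37C was taken as AhR activation.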

[11] = qHTS assay to identify small molecule that activate the aryl hydrocarbon receptor (AhR) signaling pathway - cell viability counter screen (AID 743086);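 note: HepG2 liver cells carrying the AhR DRE luciferase reporter; nearly all actives have a fitted effect of over 45% in size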
Procedure, shortened: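 HepG2-AhR-luc (HG2L7.5c1) cells, 4000/well, treated 24 h at 37 C with compound; viability measured as CellTiter-Fluor fluorescence after 30 min in the same wells as the luciferase read.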

[12] = molecular target: Peroxisome proliferator-activated receptor gamma (Homo sapiens) (UniProt P37231); assay: qHTS assay to identify small molecule agonists of the peroxisome proliferator-activated receptor gamma (PPARg) signaling pathway (AID 743094; active = well fitted activation curve with a large enough effect in the signal ratio in the repeat runs, not every such curve was filed as active; inconclusive = weak or mixed curves, or effect the other way; inactive = no such curve, though single readings can be large or run the other way; the % refers to the signal ratio)
Procedure, shortened: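 Agonist activity was taken from a beta-lactamase reporter (FRET substrate, 1 h at room temperature) in HEK293H cells carrying a PPARg UAS-bla construct. Compounds in DMSO were incubated 17 h at 37C after a 5 h cell pre-incubation.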

[13] = qHTS assay for small molecule agonists of the antioxidant response element (ARE) signaling pathway - cell viability counter screen (AID 743203; calls by dose curve; note: nearly all actives have a fitted effect of over 55% in size)
Procedure, shortened: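 Viability counter screen: CellTiter-Glo luminescence, read after 30 min at room temperature, in ARE-bla HepG2 wells. Compound exposure lasted 16 h at 37C/5% CO2, following a 5 h pre-incubation of the cells after plating.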

[14] = qHTS assay for small molecule activators of the heat shock response signaling pathway - cell viability counter screen (AID 743209); note: nearly all actives have a fitted effect of over 50% in size
Procedure, shortened: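 Cytotoxicity counter screen run in the same wells as the heat-shock bla reporter assay: HeLa HSE-bla cells, 5 h compound exposure at 37 C, viability read by CellTiter-Glo luminescence.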

[15] = qHTS assay for small molecule activators of the heat shock response signaling pathway (AID 743210; active = well fitted activation curve with a large enough effect in the signal ratio in the repeat runs, with a control signal flat, not every such curve was filed as active; inconclusive = weak or mixed curves; the % refers to the signal ratio;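 note: HeLa cells with beta-lactamase reporter driven by heat shock elements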)
Procedure, shortened: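 Following overnight attachment, HSE-bla HeLa cells received test compounds for 5 h at 37 C; beta-lactamase activity was then detected via FRET substrate fluorescence.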

[16] = qHTS assay to identify small molecule antagonists of the estrogen receptor alpha (ER-alpha) signaling pathway - cell viability counter screen (AID 743074; calls by dose curve; note: nearly all actives have a fitted effect of over 45% in size)
[17] = qHTS assay to identify small molecule antagonists of the peroxisome proliferator-activated receptor gamma (PPARg) signaling pathway - cell viability counter screen (AID 743194); note: nearly all actives have a fitted effect of over 55% in size
Procedure, shortened: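 Cytotoxicity counter screen in PPARg-bla HEK293H cells, same wells as reporter assay. Compounds plus 50 nM rosiglitazone (final) for 17 h at 37 C, then viability read by CellTiter-Glo luminescence.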

[18] = qHTS assay for small molecule agonists of the antioxidant response element (ARE) signaling pathway (AID 743202; active = well fitted activation curve with a large enough effect in the signal ratio in the repeat runs, not every such curve was filed as active; inconclusive = weak or mixed curves, or effect the other way; inactive = no such curve, though single readings can be large or run the other way; the % refers to the signal ratio)
Procedure, shortened: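 HepG2 ARE-bla cells; 16 h treatment at 37 C; FRET-based beta-lactamase fluorescence read after 2 h substrate incubation at room temperature.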

[19] = molecular target: Peroxisome proliferator-activated receptor gamma (Homo sapiens) (UniProt P37231); assay: qHTS assay to identify small molecule antagonists of the peroxisome proliferator-activated receptor gamma (PPARg) signaling pathway (AID 743191; calls by dose curve; note: nearly all actives have a fitted effect of over 30% in size)
Procedure, shortened: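 GeneBLAzer PPARg UAS-bla HEK293H cells, 5 h post-plating, exposed to compounds 17 h at 37C. LiveBLAzer B/G FRET substrate added for 1 h at room temperature; beta-lactamase reporter read by fluorescence intensity.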

Chain of Peroxisome proliferator-activated receptor gamma (Homo sapiens) (P37231 whole entry, looked up): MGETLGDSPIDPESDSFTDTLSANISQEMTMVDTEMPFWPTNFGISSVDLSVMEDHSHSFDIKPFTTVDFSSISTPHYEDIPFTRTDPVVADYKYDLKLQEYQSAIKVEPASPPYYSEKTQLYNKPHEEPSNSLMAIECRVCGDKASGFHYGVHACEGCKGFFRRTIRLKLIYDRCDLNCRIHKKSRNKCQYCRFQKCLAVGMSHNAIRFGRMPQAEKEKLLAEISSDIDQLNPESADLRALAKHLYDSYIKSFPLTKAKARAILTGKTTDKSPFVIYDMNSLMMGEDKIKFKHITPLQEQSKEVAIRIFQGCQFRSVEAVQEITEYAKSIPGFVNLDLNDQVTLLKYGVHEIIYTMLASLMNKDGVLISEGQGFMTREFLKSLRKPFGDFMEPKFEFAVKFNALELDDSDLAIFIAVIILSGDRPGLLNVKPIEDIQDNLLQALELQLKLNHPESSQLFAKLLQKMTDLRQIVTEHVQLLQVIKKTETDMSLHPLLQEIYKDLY
Chain of Estrogen receptor (Homo sapiens) (P03372 whole entry, looked up): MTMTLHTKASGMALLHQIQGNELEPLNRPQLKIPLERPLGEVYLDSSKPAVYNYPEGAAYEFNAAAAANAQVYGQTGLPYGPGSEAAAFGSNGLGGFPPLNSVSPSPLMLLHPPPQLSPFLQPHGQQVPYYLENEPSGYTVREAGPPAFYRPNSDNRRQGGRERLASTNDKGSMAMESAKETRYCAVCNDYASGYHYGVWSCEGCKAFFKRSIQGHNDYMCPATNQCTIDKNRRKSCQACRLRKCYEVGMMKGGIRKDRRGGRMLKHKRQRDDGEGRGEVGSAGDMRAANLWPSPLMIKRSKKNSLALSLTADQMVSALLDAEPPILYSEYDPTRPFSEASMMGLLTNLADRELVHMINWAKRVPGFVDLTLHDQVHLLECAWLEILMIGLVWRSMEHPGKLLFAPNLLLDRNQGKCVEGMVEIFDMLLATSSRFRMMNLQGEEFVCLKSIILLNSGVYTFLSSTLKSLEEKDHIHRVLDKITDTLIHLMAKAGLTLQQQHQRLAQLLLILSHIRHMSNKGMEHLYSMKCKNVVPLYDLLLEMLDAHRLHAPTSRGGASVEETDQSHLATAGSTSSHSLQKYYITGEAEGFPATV
Chain of Aromatase (Homo sapiens) (P11511 whole entry, looked up): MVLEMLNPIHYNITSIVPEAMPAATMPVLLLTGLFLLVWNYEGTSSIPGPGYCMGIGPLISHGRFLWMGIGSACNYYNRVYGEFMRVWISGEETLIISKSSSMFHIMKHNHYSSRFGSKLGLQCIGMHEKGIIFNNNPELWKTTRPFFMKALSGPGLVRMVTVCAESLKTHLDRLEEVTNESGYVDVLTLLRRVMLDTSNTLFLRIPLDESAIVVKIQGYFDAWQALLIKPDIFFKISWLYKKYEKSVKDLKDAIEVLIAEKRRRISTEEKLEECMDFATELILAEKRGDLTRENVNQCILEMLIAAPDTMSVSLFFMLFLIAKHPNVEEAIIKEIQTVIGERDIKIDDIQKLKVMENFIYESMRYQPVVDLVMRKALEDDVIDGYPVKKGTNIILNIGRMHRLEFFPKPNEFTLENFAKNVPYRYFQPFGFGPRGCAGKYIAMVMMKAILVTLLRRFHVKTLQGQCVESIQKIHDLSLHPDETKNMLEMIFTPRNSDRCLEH
Chain of Aryl hydrocarbon receptor (Homo sapiens) (P35869 whole entry, looked up): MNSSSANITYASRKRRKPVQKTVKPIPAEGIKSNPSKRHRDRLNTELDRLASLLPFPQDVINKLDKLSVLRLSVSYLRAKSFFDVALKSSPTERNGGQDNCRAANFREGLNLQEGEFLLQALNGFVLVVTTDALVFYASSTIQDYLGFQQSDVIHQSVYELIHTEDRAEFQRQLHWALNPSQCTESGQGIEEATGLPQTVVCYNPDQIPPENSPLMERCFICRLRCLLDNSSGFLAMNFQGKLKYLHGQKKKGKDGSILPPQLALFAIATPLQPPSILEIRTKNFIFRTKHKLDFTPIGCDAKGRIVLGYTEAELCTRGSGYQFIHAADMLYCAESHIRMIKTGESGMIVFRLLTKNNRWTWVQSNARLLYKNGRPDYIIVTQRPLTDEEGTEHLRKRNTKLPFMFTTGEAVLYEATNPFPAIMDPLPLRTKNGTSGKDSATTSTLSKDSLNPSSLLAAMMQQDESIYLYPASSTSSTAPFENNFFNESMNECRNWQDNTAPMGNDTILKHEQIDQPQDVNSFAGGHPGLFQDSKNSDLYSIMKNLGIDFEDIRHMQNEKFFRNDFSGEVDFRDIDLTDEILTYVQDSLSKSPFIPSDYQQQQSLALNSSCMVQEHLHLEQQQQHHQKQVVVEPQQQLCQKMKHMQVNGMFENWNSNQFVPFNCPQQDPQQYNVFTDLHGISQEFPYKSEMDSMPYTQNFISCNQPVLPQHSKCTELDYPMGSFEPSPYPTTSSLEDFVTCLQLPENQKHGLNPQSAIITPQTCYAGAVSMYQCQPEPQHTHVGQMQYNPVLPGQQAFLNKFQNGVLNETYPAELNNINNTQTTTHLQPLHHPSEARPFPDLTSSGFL

Row | SMILES | Potency [1] | Potency [2] | outcome [3] | Potency [4] | Potency [5] | Potency [6] | Potency [7] | Potency [8] | Potency (Aromatase (Homo sapiens)) | Potency [9] | Potency [10] | Potency [11] | Potency [12] | Potency [13] | Potency [14] | Potency [15] | Potency [16] | Potency [17] | Potency [18] | Potency [19]
1 | C/C=C/C=C/C=O | inactive | inactive | inactive | inactive | inactive | inactive | inactive | inactive | inactive | inactive | inactive | inactive | inactive | inactive | inactive | inactive |  |  |  | 
2 | N#CCc1ccc(Cl)cc1Cl | inactive | inactive | inactive | inactive | inactive | inactive | inactive | inactive | inactive | inactive | inactive | inactive | inactive | inactive | inactive | inactive | inactive | inactive | inactive | 
3 | CCOC(=O)c1ccccc1C(=C1C=C(Br)C(=O)C(Br)=C1)c1cc(Br)c(O)c(Br)c1 | 45.7 µM (active) | 18.2 µM (active) | inactive | 5.8 µM [inconclusive] (active) |  | inactive |  | inactive | inactive | inactive | inactive | inactive |  | inactive |  |  |  |  |  | 
4 | NCCNCCO | inactive | inactive | inactive | inactive | inactive | inactive | inactive | inactive | inactive | inactive | inactive | inactive | inactive | inactive | inactive | inactive | inactive | inactive |  | inactive
5 | CCCCCCC(C)(C)C(=O)O | inactive | inactive | inactive | inactive | inactive | inactive | inactive | inactive | inactive | inactive | inactive | inactive | inactive |  | inactive | inactive |  |  |  | inactive
6 | Cc1cc2c(OCC(CNC(C)(C)C)OC(=O)c3ccccc3)cccc2[nH]1 (centres undefined) | 11.9 µM (active) | 26.6 µM (active) | inactive | inactive | inactive | inactive | inactive | inactive | inactive | inactive | inactive | inactive | inactive | inactive | inactive | inactive | inactive | inactive | inactive | inactive
7 | Cc1ccco1 | inactive | inactive | inactive | inactive | inactive | inactive | inactive | inactive | inactive | inactive | inactive | inactive | inactive | inactive | inactive | inactive | inactive | inactive |  | inactive
8 | CCn1cc(C(=O)O)c(=O)c2cc(F)c(N3CCNCC3)cc21 | inactive | inactive | inactive | inactive | inactive | inactive | inactive | inactive | inactive | inactive | inactive | inactive | inactive | inactive | inactive | inactive | inactive | inactive | inactive | inactive
9 | C[C@@H](O)[C@H]1C(=O)N2C(C(=O)O)=C([C@H]3CCCO3)S[C@H]12 | inactive | inactive | inactive | inactive | inactive | inactive | inactive | inactive | inactive | inactive |  | inactive | inactive | inactive | inactive |  | inactive | inactive |  | inactive
10 | O=C(OC(=O)c1ccccc1)c1ccccc1 | inactive | inactive | inactive |  | inactive | inactive | inactive | inactive | inactive | inactive | inactive | inactive | inactive | inactive | inactive | inactive | inactive | inactive | inactive | inactive
11 | COc1cc(C(=O)NCCCCCC(=O)O)cc(OC)c1OC | inactive | inactive | inactive | inactive | inactive | inactive | inactive | inactive | inactive | inactive | inactive | inactive | inactive | inactive | inactive | inactive | inactive | inactive | inactive | inactive
12 | CCCCCCCCCI | inactive | inactive | inactive | inactive |  |  | inactive | inactive | inactive | inactive | inactive | inactive | inactive | inactive | inactive | inactive | inactive | inactive | inactive | 
13 | CC(C)=CCC/C(C)=C/CC/C(C)=C/CCC(=O)OC/C=C(\C)CCC=C(C)C | inactive | inactive | inactive | inactive | inactive | inactive | inactive | inactive | inactive | inactive | inactive | inactive | inactive | inactive | inactive | inactive | inactive | inactive | inactive | 
14 | C=CC(C)(CCC=C(C)C)OC(=O)CC(C)C (centres undefined) | inactive | inactive | inactive | inactive | inactive | inactive | inactive | inactive | inactive | inactive |  | inactive | inactive | inactive | inactive | inactive | inactive | inactive |  | 
